# Reference: ChEMBL document CHEMBL3988442, “University of Dundee, Small-Polar-MMV Screening Library” (2021)
# About 13,000 (27%) of roughly 48,000 compounds showed an effect of 50% or more. The list shows a part of the results.
# Test system: Wolbachia pipientis
# Test: Anti-Wolbachia Cell-Based Screen
# Assay type: functional
# Parameters: scale not given: in the data most compounds retested in dose-response had high values
# Settings: 5 µM
row,SMILES,Percent Effect [%]
1,Cc1cccc(C(C)CNC(=O)N2CCC3(C2)OCCO3)c1 (stereo not given),-6.289
2,CC(C)(C)C(=O)NS(=O)(=O)c1ccc(C#N)cc1C(F)(F)F,-4.514
3,CC(C)n1cnc(C2CN(C)c3ccc(C(=O)NC4CCCC4)cc32)n1 (stereo not given),-4.903
4,CCOc1cccc(CCNC(=O)Cc2ccn[nH]2)n1,-27.67
5,COc1cc(N2CCC3(CC2)CC(N2CCOCC2)CO3)ncn1 (stereo not given),-10.74
6,CC(C)CN1C(=O)C2(CCN(Cc3cccs3)C2)c2ccccc21.O=C(O)C(F)(F)F (stereo not given),129.4
7,CSc1nnc(CNC(=O)Nc2ccccc2F)n1C,133
8,COc1c(C)cnc(CNC(=O)c2cnc3onc(C)c3c2)c1C,104.5
9,CCn1cnnc1CNC(=O)N1CCN(c2nc(C)c(C)s2)CC1,1.256
10,O=C(Nc1cnccn1)[C@@H]1COC[C@H]2CN(C3CCCC3)C[C@H]21.O=C(O)C(F)(F)F,2.256
11,CC(C(=O)Nc1ccc(N2CCCCC2)nc1)n1cncn1 (stereo not given),95.56
12,Cc1nc(CN2CCCC(NCc3ccc4c(c3)CCO4)C2)no1 (stereo not given),109.8
13,CCn1nc(C)c(C(C)NC(=O)c2cnc(N(C)C)nc2C)c1C (stereo not given),101.2
14,CN1CCOC(c2cncc(CCC(=O)N(C)C)n2)C1 (stereo not given),119.8
15,c1cnn(CC2CN(Cc3csc(C4CCCCC4)n3)CCO2)c1 (stereo not given),111.5
16,CC(C(=O)Nc1ccnn1C(C)C)N1CCCN(c2nccs2)CC1 (stereo not given),10.48
17,CC(C)(C)OC(=O)N1CCC(NC2CC2)CC1,-10.91
18,CNC(=O)NC(=O)CN1CCN(CC2CC2)c2ccccc21,5.416
19,Cc1nc2c(c(N3CCC(O)(Cn4ccnc4)CC3)n1)CCNCC2,-21.19
20,Cc1c(C)c(C)c2[nH]c(-c3cn(C4CCNCC4)nn3)nc2c1C,5.399
21,Cl.NCCNS(=O)(=O)Cc1ccc(Br)cc1,-57.57
22,Cc1ccccc1N1CCN(C(=O)Cn2ccnc2)CC1=O,-5.789
23,CCC(C(=O)NC1(C(N)=O)CCCC1)n1cccn1 (stereo not given),-7.452
24,Cn1cc(CN(C(=O)c2ccc3ncsc3c2)C2CC2)cn1,77

row,SMILES,Percent Effect [%]
1,Fc1cccc(-n2nc(C3CC3)nc2CCn2cnnn2)c1,-8.194
2,CCN1CC(CN(C)Cc2nc(-c3cccc(Cl)c3)oc2C)CC1=O (stereo not given),102.8
3,CNC(=O)CCC(=O)N1CCOC(c2ccc3cc(OC)ccc3c2)C1 (stereo not given),9.004
4,Cc1ccc(CN2CC[C@H]3C[C@@H](c4nc(C5CC5)cs4)O[C@@H]3C2)o1,-2.385
5,CCCN(CCC)S(=O)(=O)N(C)Cc1ccncc1,3.881
6,c1ccc(C[C@H]2[C@H](N3CCOCC3)CCN2Cc2cccnc2)cc1,-10.76
7,O=C(C1CCOC1)N1C[C@@H]2CCN(C(=O)c3cscn3)[C@@H]2C1 (stereo not given in full),85.3
8,CCC(NC(=O)c1c(C(=O)O)cnn1C)c1ccc(C)cc1C (stereo not given),109.1
9,Cn1ccnc1CN1CCC2(CC(=O)N(c3cccc(F)c3)C2)C1.O=C(O)C(F)(F)F (stereo not given),10.35
10,COc1cccc2c1ccn2CCC(=O)NCCCC(=O)O,22.13
11,O=C(CNc1cc(Br)ccc1Br)NC1CCS(=O)(=O)C1 (stereo not given),-18.44
12,CC(c1cccc(-c2ccc(C(=O)O)cc2Cl)c1)N(C)C (stereo not given),-4.101
13,COc1ccc(CN2C[C@@H](CN(C)CCO)[C@@H](CO)C2)cc1Cl,-12.8
14,O=C(c1cccs1)N1CC(Oc2ccccc2Cl)C1,11.34
15,COc1ccc(N(c2ccccc2)c2ccc(C(=O)O)s2)cc1,119.4
16,CCSc1ncc(CN2CCN(c3ncc(C)c(N)n3)CC2)cn1,-0.8762
17,Cc1nc[nH]c1-c1nccn1CCN(C)S(C)(=O)=O,-5.143
18,CCCC1(NC(=O)C(c2ccc(F)cc2)N(C)C)CC1 (stereo not given),19.19
19,Cc1nc(CN2CCC3(CCN(Cc4cnn(C)c4)CC3)C2=O)cs1.O=C(O)C(F)(F)F.O=C(O)C(F)(F)F,102.9
20,Cc1ccnc(N2C[C@@H]3CC[C@H](C2)N(CC2CCC2)C3=O)n1,15.62
21,Cc1nn(C)c(Cl)c1C1CCCN1C(=O)c1ccncc1 (stereo not given),76.23
22,COc1ccccc1[C@@H]1CN(Cc2c(C)noc2C)C[C@H]1C(=O)O,-13.6
23,CC(=O)Nc1cccc(C(C)NCC2CCS(=O)(=O)CC2)c1 (stereo not given),10.2
24,Cl.c1cnc2c(c1)cc([C@H]1CCCO1)n2CCN1CCOCC1,-5.726

row,SMILES,Percent Effect [%]
1,COCCN1CCc2ncnc(NC3CC3)c2CC1,94.73
2,Cc1n[nH]c(C)c1NC(=O)CN1CCN(c2nccs2)C(C)C1 (stereo not given),95.63
3,Cc1cc(CN(C)C(=O)NCc2ccco2)no1,6.91
4,CNC(=O)C(C)(C)NC(=O)c1cc(COc2cccc(C(C)=O)c2)[nH]n1,5.939
5,CCOC[C@H]1CC[C@H]2[C@H](CCN2S(=O)(=O)Cc2ccccc2)O1,-6.562
6,Cn1cnn(Cc2ccccc2F)c1=O,-4.03
7,CCNC(=O)COc1cc(CC)c2c(C)nn(-c3ccc(C)cc3)c2n1,126.5
8,Cc1ccc(C2CN(C(=O)c3c(C)cc(C)[nH]c3=O)CCO2)c(C)c1 (stereo not given),7.803
9,COc1c(C2CCCN2C(=O)c2ccco2)c(C)nn1C (stereo not given),-0.9591
10,CN(C)S(=O)(=O)c1cccc(CNc2cc(CO)ccc2Cl)c1,-35.79
11,CCOc1cccc(CNC(=O)C(C)(C)C#N)c1OC(F)F,-15.69
12,CCN(CC(=O)NC(C)C)C(=O)c1csc(Cc2ccccc2)n1,-19.99
13,COc1ncnc(N)c1CNCC(C)SC (stereo not given),4.865
14,Cc1nc(C)n(C2CCCN(C(=O)CCCn3ccnc3)C2)n1 (stereo not given),-10.35
15,Cc1nc(N2CCCC2)nc(C)c1NS(C)(=O)=O,5.529
16,Cc1cccc(C(=O)N2C[C@H]3CC[C@@H]2CN(S(=O)(=O)N(C)C)C3)n1,-20.97
17,Cc1noc(C)c1CCC(=O)NCCc1cccs1,18.14
18,CS(=O)(=O)N1CCc2ccc(=O)n(CC3CCOCC3)c2CC1,-13.75
19,CC(C)NC(=O)c1ccc(NC(=O)NC(C)c2ccccn2)cc1 (stereo not given),-7.886
20,O=C(O)Cn1nc(C2CC2)c2c(-c3ccco3)ccnc21,121.5
21,CC1(Cc2ccc3c(c2)OCO3)CCCN(S(=O)(=O)N2CCOCC2)C1 (stereo not given),-4.077
22,CCN1CCCC(O)(CNCc2ccncc2)C1 (stereo not given),6.912
23,O=C(c1cnccn1)N1CC[C@H]2[C@H]1CCN2S(=O)(=O)C1CC1,-1.574
24,CC(=O)Nc1ccc(CN2CCOC2=O)cc1,-1.092

row,SMILES,Percent Effect [%]
1,Cc1nn(C)c(C)c1C1COCCN1C(=O)CSC(C)(C)C (stereo not given),-11.83
2,COCCN1C[C@H]2CN(Cc3cccc(OC(F)(F)F)c3)CCN2C1=O,-4.744
3,Cc1ocnc1C(=O)N(Cc1cccnc1)C[C@@H]1CCC(=O)N1,-1.977
4,CN(C)c1ccc(CNC(=O)NCCc2cn3ccccc3n2)cn1,118.9
5,COCCN(C)C[C@@H]1CN(C(=O)c2ccc(=O)n(C)c2)C[C@@H]1CO,59.39
6,Cc1cc(=O)n(C)cc1NC(=O)Cc1cccc(F)c1,-4.709
7,Cc1nn(C)c(C)c1C1CCCN1C(=O)c1cc[nH]n1 (stereo not given),-0.5637
8,c1cnnc(N2CCCC2CNCCc2cccs2)c1 (stereo not given),5.045
9,CCCc1cc(C(=O)N2C[C@H](O)[C@@H](N3CCCC3)C2)ccn1,-25.18
10,CSCC[C@@H](CO)NC(=O)c1ccc2nc(NS(C)(=O)=O)sc2c1,89.36
11,CS(=O)(=O)NCCC(=O)N1CCC(Cc2ccc(CO)cc2)C1 (stereo not given),5.18
12,O=C(c1ncoc1-c1ccco1)N1CCCN(c2ncccn2)CC1,-13.17
13,Cc1cc(C)cc(-c2cc(C3CCOC3)c(C#N)c(N)n2)c1 (stereo not given),8.915
14,COc1cccc(C(CO)NC(=O)Cc2ccc(F)c(Br)c2)c1 (stereo not given),1.843
15,O=C(NCC1(O)COCCN(Cc2cccc(O)c2)C1)c1cnccn1 (stereo not given),119.9
16,CC(=O)c1cccc(OCCCC(=O)N(C)Cc2cccc(O)c2)c1,-0.5874
17,COc1ccc(Cl)cc1C(=O)N1CCCC(n2nc(C)nc2C)C1 (stereo not given),-10.83
18,CC(C#N)CN(C)C(=O)c1cn(-c2ccc(Br)cc2)cn1 (stereo not given),17.58
19,CC(C)c1cc(NC(=O)CN2CCc3ccccc3C2)on1,0.7279
20,O=C(O)C(F)(F)F.O=C(c1ccoc1)N1CCO[C@]2(CCC[C@@H]2COCc2cccnc2)C1,-7.34
21,CN1C[C@@H](O)[C@]2(CCN(C(=O)c3ccccc3)C2)S1(=O)=O,126.2
22,COCCOc1ccc(C(=O)N[C@@H]2CNCCC[C@H]2O)cc1,-1.711
23,COC(=O)CCC(=O)N1CCCC2(CCCN2Cc2cccc(F)c2)C1.O=C(O)C(F)(F)F (stereo not given),107.2
